# TDP1 inh = blocks human tyrosyl-DNA phosphodiesterase 1; Q9NUW8; recombinant TDP1, AlphaScreen DNA substrate cleavage; Potency, µM (series often up to 130 µM), for the others: at the highest dose activity change, negative = inhibition, most hits filed as inhibitors; 350,000 compounds, 0.28% hits; active = well fitted curve in the direction sought with a large enough effect; inconclusive = small, poorly fitted or top-dose-only effect, or another doubt; inactive = no such curve, though single readings can be large; an effect the other way counts as inactive or inconclusive; note: % is set by controls: 0 for no effect and ±100 for the full control effect; nearly all actives have a fitted effect of over 40% in size
#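 AlphaScreen read-out: signal falls as enzyme removes the 3' tyrosine-FITC from a 5'-biotinylated DNA oligo (15 nM, 5 min, RT). Enzyme was E. coli-made recombinant Tdp1 at 1 nM, exposed to compound for 15 min beforehand; beads 10 ug/ml, 10 min.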
# Rango complex inh = inhibitors of Rango-importin beta complex formation; Q14974; Rango CFP/YFP FRET sensor + importin beta, 45 min; Potency, µM (series often up to 92.2 µM), for inactives: at the top dose inhibition of complex formation; 340,000 compounds, 0.031% hits; AID 540263;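 note: 0% = DMSO wells and 100% = buffer wells lacking importin beta; nearly all actives have a fitted effect of over 15% in size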
#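 Inhibition scored from the CFP 486 nm/YFP 530 nm FRET ratio 45 min after adding 0.125 microM importin beta to 50 nM Rango biosensor preincubated 5 min with compound (room temperature, PBS with DTT, Tween-20, BSA). No-importin wells as positive control.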
# Rango release inh = prevents RanGTP from dissociating the Rango-importin beta complex. Biochemical FRET Rango-importin beta, RanGTP-induced dissociation. Potency, µM (highest dose often 46.1 µM), inactives show at the top dose activity change, negative = inhibition. 340,000 compounds, 0.071% hits. AID 540253; note: % of control where 0% means no effect; nearly all actives have a fitted effect of over 45% in size
#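 Rango FRET biosensor (snurportin-1 IBB flanked by N-terminal EYFP and C-terminal CFP10) at 0.1 uM, with 0.25 uM importin beta in PBS, 1mM DTT, 0.02% Tween-20, 0.1% BSA. 0.6 uM Ran, 2mM GTP and 0.2 uM RCC1 were then added for 45 min at room temperature. Inhibition read as loss of FRET rise.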
# ClpP mod = qHTS Assay for Activators of ClpP; AID 651965, 2013; 340,000 compounds, 1.9% hits; Potency, µM (highest dose often 57.5 µM), inactives show at the top dose activity change, negative = active; purified B. subtilis ClpP, FRET peptide cleavage, 20 min; ATP-dependent Clp protease proteolytic subunit (Bacillus subtilis (strain 168)), P80244; active = well fitted falling curve with a large enough effect; inconclusive = small, poorly fitted or top-dose-only effect; inactive = no such curve, though single readings can be large or run the other way; note: the source files actives as falling curves though it sought activators and does not explain the sign; nearly all actives have a fitted effect of over 65% in size
#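 Purified B. subtilis ClpP, 10 microg/mL final in Tris/HCl pH8 with KCl, BSA, glycerol and Tween-20, cleaved an Abz/nitrotyrosine-quenched decapeptide. Fluorescence (ex 320, em 430) was read at 0 and 20 min at room temperature. Delta was normalized to 5.8 microM ADEP and DMSO/no-enzyme controls.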
# ALOX12 inh = blocks human arachidonate 12S-lipoxygenase. Potency, µM (series often up to 108 µM), for the others: at the highest dose activity change, negative = inhibition, most hits filed as inhibitors. P18054. 580,000 compounds, 1.1% hits. purified 12hLO, xylenol orange hydroperoxide absorbance. AID 1671190; active = well fitted curve in the direction sought with a large enough effect; inconclusive = small, poorly fitted or top-dose-only effect, or another doubt; inactive = no such curve, though single readings can be large; an effect the other way counts as inactive or inconclusive; note: % is set by controls: 0 for no effect and ±100 for the full control effect
# Target sequence (P18054 whole entry, looked up): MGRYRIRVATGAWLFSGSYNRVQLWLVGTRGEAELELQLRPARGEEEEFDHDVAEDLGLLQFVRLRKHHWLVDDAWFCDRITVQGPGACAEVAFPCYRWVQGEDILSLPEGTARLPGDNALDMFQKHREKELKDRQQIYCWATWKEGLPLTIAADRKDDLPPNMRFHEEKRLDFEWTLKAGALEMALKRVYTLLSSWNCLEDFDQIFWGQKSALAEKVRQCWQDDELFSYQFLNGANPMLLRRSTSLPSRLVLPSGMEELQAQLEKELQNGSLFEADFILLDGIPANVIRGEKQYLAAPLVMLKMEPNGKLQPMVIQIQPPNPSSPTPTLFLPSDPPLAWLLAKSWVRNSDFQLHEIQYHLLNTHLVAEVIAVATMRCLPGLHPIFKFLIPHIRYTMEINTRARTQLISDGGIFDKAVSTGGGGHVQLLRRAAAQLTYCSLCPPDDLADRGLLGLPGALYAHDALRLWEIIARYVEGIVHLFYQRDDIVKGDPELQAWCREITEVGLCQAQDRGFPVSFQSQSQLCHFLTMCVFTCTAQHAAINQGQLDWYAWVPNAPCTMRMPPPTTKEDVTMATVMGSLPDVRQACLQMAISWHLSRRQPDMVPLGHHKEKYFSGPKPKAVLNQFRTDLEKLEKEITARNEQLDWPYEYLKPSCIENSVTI
#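 Purified human 12hLO at 150 nM in 25 mM Hepes, 0.01% Triton X-100, pH 7.0, preincubated 15 min at room temperature with compound. Reaction started with 40 uM arachidonic acid, 30 min at room temperature. Hydroperoxide measured by Fe-xylenol orange, 573/405 nm absorbance ratio.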
# TSG101-PTAP inh = blocks PTAP/TSG101 interaction to inhibit HIV-1 budding. 340,000 tested, under 10 active. Q99816. Fluorescence polarization, FITC-PTAP peptide / Tsg101 binding. Potency, µM (doses to about 115 µM), inactives show top-dose activity change, negative = inhibition, most hits filed as inhibitors; active = well fitted inhibition curve with a large enough effect in the main read-out, with a control signal flat, not every such curve was filed as active; inconclusive = small, poorly fitted or top-dose-only effect, or effect the other way, or a change in a side signal; inactive = no such curve, though single readings can be large or run the other way; note: % of control where 0% means no effect
#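 Tsg101 binding domain (10 uM final) was mixed with compound and a FITC-labeled PTAP peptide (50 nM final) in HEPES pH 7.5 buffer with NaCl, Tween 20, EDTA and TCEP; fluorescence polarization was read after 20 min at r.t.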
# Starred values were filed as active, the others as inactive; ? = inconclusive; . = no result shown; ! = a repeat was not active; [ ] = remark or other dose. Rows were chosen to be rich in hits. Some 2.4% of all compounds tested hit in one or more screens of this group. Unless noted, calls come from the whole dose curve. Potency is the fitted concentration of half-maximal effect.
SMILES,TDP1 inh,Rango complex inh,Rango release inh,ClpP mod,ALOX12 inh,TSG101-PTAP inh
O=C(Nc1cccc2ccccc12)N1CCOCC1,2.3%,0.2%,4.0%,25.1µM*,-24.8%,-3.7%
CN(C)c1ccc(-c2nc3n(n2)C(c2cccnc2)C2=C(CC(C)(C)CC2=O)N3)cc1 (configuration not stated),3.9%,?,-1.1%,14.1µM*,0.0%,-4.1%
O=C1CCN(C(=O)[C@@H]2CCCN2Cc2cccc(F)c2)CCCCCCN1,.,.,.,.,-12.3%,.
Cc1nnsc1CN(C)C(=O)Cn1nc(C)n(Cc2ccccc2)c1=O,.,.,.,.,14.5%,.
CN(c1ccc(C(=O)Nc2cccnc2)cc1)S(C)(=O)=O,2.6%,0.0%,-8.4%,28.2µM*,-7.6%,-2.8%
CN(CC(=O)Nc1cccc(F)c1)C(=O)c1cc(-c2ccco2)nc2ccccc12,.,-0.9%,-10.2%,-2.7%,39.8µM*,-3.8%
COc1ccc(C(=O)N2CC[C@H](c3nnc(-c4ccccc4OC)o3)C2)cc1OC,.,.,.,.,-7.8%[176 µM],.
CCCCNC(=O)c1c[nH]c2ccc(S(=O)(=O)N3CCOCC3)cc2c1=O,5.9%,-0.3%,9.5%,.,-4.0%,-3.2%
CC(=O)N1Cc2ccccc2CC2(CCCN(Cc3ccccn3)C2)C1 (configuration not stated),.,.,.,.,8.5%[6.33 µM],.
O=C(c1ccccc1)N1CCCC(n2cc(-c3nc(-c4ccccc4)no3)nn2)C1 (configuration not stated),.,.,.,.,2.6%,.
CCNc1c(NC(=O)c2cc(OC)ccc2Br)c(=O)oc2ccccc12,.,.,.,.,4.2%,.
Cc1ccccc1C(=O)N1CCC(C(=O)Nc2ccc(S(=O)(=O)N3CCOCC3)cc2)CC1,0.7%,-1.5%,3.8%,1.0%,-3.7%,-4.1%
O=C(NCC1CCN(c2cc(-c3ccc(F)cc3)[nH]n2)CC1)c1ccc[nH]1,.,.,.,.,3.8%,.
COc1ccc2c(c1)C(n1ccc3ccccc31)C(=O)N2Cc1ccc(C(C)C)cc1 (configuration not stated),.,.,.,.,14.1µM*,.
Cc1ccc(N/N=C/c2ccc(C)s2)cc1,.,.,.,.,56.2µM*,.
COc1ccc(-c2noc(C3CCCN(C(=O)c4ccccc4OC)C3)n2)cc1OC (configuration not stated),9.5%,-0.7%,10.8%,-2.0%,24.0%,-9.0%
COc1ccccc1C(=O)NC1CCN(c2cc(-c3cccs3)[nH]n2)CC1,.,.,.,.,33.0%,.
CC(C)(C)CCN1CC(Oc2cccc(C(=O)N3CCOCC3)c2)C1,.,.,.,.,22.4µM*,.
O=C(NC1CCCc2c1[nH]c1ccccc21)c1n[nH]c2c1CCCC2 (configuration not stated),.,.,.,.,22.4µM*,.
C[C@]1(CO)C2CC[C@@H](O)[C@@H](CC(=O)NCc3ccccc3)[C@]2(C)CC[C@H]1OC(=O)Nc1ccccc1 (some centres not stated),.,.,.,.,-12.4%,.
N#CC(/C(=N/S(=O)(=O)c1cccs1)c1ccccc1)c1ccccn1 (configuration not stated),.,.,.,.,-23.7%,.
N#C/C(=C\c1ccc(-c2ccc(Cl)c(Cl)c2)o1)c1ccccc1,.,.,.,.,-5.6%,.
C=CCNC(=S)Nc1ccc2nsnc2c1,2.2%,0.9%,?,28.2µM*,-0.3%,-3.1%
O=C(O)CCC(=O)Nc1sc2c(c1C(=O)Nc1ccccc1)CCCCC2,2.6%,?,5.6%,0.4%,14.1µM*!,-1.4%
COC(=O)C1=C(C)NC2=C(C(=O)CC(C)(C)C2)C1c1ccccn1 (configuration not stated),-1.7%,?,?,28.2µM*,14.1%,-5.1%
SMILES,TDP1 inh,Rango complex inh,Rango release inh,ClpP mod,ALOX12 inh,TSG101-PTAP inh
O=C(NCCc1ccccn1)c1ccc(C2CCCCC2)cc1,.,.,.,.,-21.3%,.
CCC(C)N(CCCNC(=O)Cn1nc(Cc2cccnc2)c2ccccc2c1=O)Cc1ccco1 (configuration not stated),.,.,.,.,4.8%,.
COc1ccc(-c2cc(=O)n(-c3ccc([N+](=O)[O-])cc3)[nH]2)cc1,0.0%,4.0%,-4.0%,28.2µM*,?,-4.5%
CN1CCc2c(sc(/N=C/c3cccs3)c2C(N)=O)C1,2.1%,?,?,10µM*,.,-1.0%
COc1cccc(-c2cn3c(n2)N(C(=O)c2cccs2)CCC3)c1,.,.,.,.,45.3%,.
COc1ccc(CCNC(=O)c2ccc3nc(-c4ccco4)c(-c4ccco4)nc3c2)cc1OC,10µM*,?,?,-10.6%,.,-7.9%
CC(=O)NC(C(=O)NC(C)c1ccc(Cl)cc1)C(C)C (configuration not stated),.,.,.,.,-5.1%,.
O=C(c1ccc2c(c1)OCO2)N1CCC(c2nnc3n2CCNC3)CC1,.,.,.,.,10µM*,.
O=C(Cc1ccccn1)N1CC(COc2ccccc2)C2(C1)CN(c1ccccc1)C2 (configuration not stated),.,.,.,.,12.9%[176 µM],.
COc1ccccc1C1CN(c2ccccc2)N=C1c1cccs1 (configuration not stated),7.94µM*,?,?,?,6.31µM*,0.5%
CCN(CC)c1ccc(-n2cc3c(=O)n(C)c(=O)n(C)c3c2)cc1,8.8%,-2.7%,24.5%,35.5µM*,-18.0%,-1.1%
CC1CCN(c2ccc(C(=O)O)cc2NS(=O)(=O)c2ccc(Br)cc2)CC1,0.0%,0.6%,0.7%,20µM*,?,-3.4%
Cc1cccc(OCC(=O)NC(=S)NNC(=O)c2ccncc2)c1,1.5%,1.4%,1.1%,-2.5%,5.01µM*,-0.9%
CC(C)c1nnc(SCC(=O)NC(C)C(C)C)o1 (configuration not stated),.,.,.,.,-25.2%,.
CCOC(=O)CN1C(=O)S/C(=C\c2ccc(-c3ccc(C(=O)O)c(Cl)c3)o2)C1=O,8.91µM*,?,?,-25.8%,?,-3.5%
COC(=O)c1c(-c2ccc(C)cc2)csc1NC(=O)C1CC=CCC1C(=O)O (configuration not stated),7.0%,-5.8%,1.3%,15.8µM*,1.1%,0.2%
O=C(O)CCCCCN1C(=O)/C(=C\c2ccc(-c3ccc(Cl)cc3)o2)SC1=S,39.8µM*,?,-3.2%,.,?,5.4%
CCOc1ccccc1NC(=O)Cn1nc2n(c1=O)CCCCC2,.,.,.,.,46.6%,.
O=C1NC2(CCN(C(=O)c3cccnc3)C2)Oc2ccccc21 (configuration not stated),.,.,.,.,17.2%[176 µM],.
